The list is not random: actives were taken first. Their share in the collection is about 6%.
D1 ag: Allosteric Agonists of the Human D1 Dopamine Receptor: qHTS; activation, % at 2 µM; hit rate 1% among 360,000; AID 504660, 2011; HEK293 T-REx D1 cells, calcium flux, agonist mode; in the data active = activation above about 30%; also: 0% is about no effect
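Inducible HEK293 T-REx D1 cells, force-coupled to calcium signalling, were plated at 4000 cells/well with tetracycline and held overnight at 30 C. After no-wash calcium dye loading, compound-evoked calcium rise over 180 s flagged agonists.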
D1 antag: Antagonist of Human D 1 Dopamine Receptor: qHTS. HEK293 TREx D1 cells, calcium flux, dopamine EC80; stronger effect = lower value. activity change, negative = inhibition, % at 10 µM. D(1A) dopamine receptor (Homo sapiens), P21728. hit rate 3.2% among 360,000; in the data active = activity change below about -30%; also: % is scaled to controls: 0 for no effect and ±100 for the full control effect
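Tetracycline-induced HEK293 Trex D1 cells, force-coupled to calcium, dye-loaded; compounds added and read 180 s, then EC80 dopamine added and calcium flux tracked kinetically another 180 s.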
D3 antag: qHTS of D3 Dopamine Receptor Antagonist: qHTS; D(3) dopamine receptor (Homo sapiens), P35462; D3R cells, DiscoveRx beta-arrestin luminescence, antagonist mode; stronger effect = lower value; max response, negative = inhibition, %; hit rate 2.5% among 360,000; AID 652054, 2013; in the data active = max response below about -50%; also: % is scaled to controls: 0 for no effect and ±100 for the full control effect
Target sequence (P35462 whole entry, looked up): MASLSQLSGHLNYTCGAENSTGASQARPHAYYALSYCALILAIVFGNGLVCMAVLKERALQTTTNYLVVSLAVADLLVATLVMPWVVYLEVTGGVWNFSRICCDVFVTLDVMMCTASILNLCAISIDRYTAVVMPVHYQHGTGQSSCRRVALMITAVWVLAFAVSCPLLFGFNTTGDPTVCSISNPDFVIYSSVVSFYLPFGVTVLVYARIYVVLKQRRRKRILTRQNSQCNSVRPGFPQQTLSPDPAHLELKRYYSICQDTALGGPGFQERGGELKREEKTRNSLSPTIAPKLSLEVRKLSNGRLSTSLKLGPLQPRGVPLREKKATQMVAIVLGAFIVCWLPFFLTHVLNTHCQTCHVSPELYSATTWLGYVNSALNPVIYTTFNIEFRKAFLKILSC
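Cells expressing the human receptor were seeded at 1500 cells/well, incubated overnight at 37 degrees C in 5% CO2, then exposed to library compounds with dopamine controls for 90 minutes at 37 degrees C before luminescent detection.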
D3 ag: qHTS of D3 Dopamine Receptor Agonist: qHTS. AID 652048, 2013. D3R DiscoveRx beta-arrestin cells, luminescence, 90 min. hit rate 0.58% among 410,000. max activation, %; in the data active = max activation above about 30%; also: 0% is about no effect
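Agonist-mode cell screen: cells plated at 1500/well and incubated overnight at 37 °C, then exposed to library compounds for 90 min at 37 °C. Detection reagent was added for 30–60 min at room temperature, and luminescence was read.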
D1 potentiator: Potentiators of Human D1 Dopamine Receptor: qHTS; D(1A) dopamine receptor (Homo sapiens), P21728; HEK293 TREx D1 cells, calcium flux, dopamine EC20 potentiation; potentiation, % at 10 µM; hit rate 0.036% among 360,000; AID 504651, 2011; in the data active = potentiation above about 30%; also: 0% is about no effect
An asterisk follows results filed as active; ? = inconclusive; · = no result given; ! = a repeat was not active.

SMILES	D1 ag	D1 antag	D3 antag	D3 ag	D1 potentiator
CC1(Cc2ccc(OC(F)(F)F)cc2)C(=O)Nc2ccc(OC(F)(F)F)cc21 (stereo not drawn)	·	·	0	11	·
NC(=O)CCC(=O)N1CCCC(C(=O)c2ccc3c4c(cccc24)CC3)C1 (stereo not drawn)	2	1	15	3	-4
O=C(O)c1cn(-c2ccccc2)nc1-c1ccc(Cl)cc1	·	·	-54*	9	·
O=Cc1c(NC2CCCCC2)c2ccccc2[nH]c1=O	5	0	3	1	0
CSc1ccc(CN2CCC(C)(Oc3ccccc3C)C2)cc1 (stereo not drawn)	·	·	?	-10	·
Cc1ccc(-n2nc3c(=O)n(CC(=O)NCc4ccco4)nc(C)c3c2C)cc1	2	-34*	·	-12	-2
COc1cc(NC(=O)c2oc3c(c2C)-c2nn(Cc4cccc(Cl)c4)cc2CC3)cc(OC)c1	0	-31*	·	3	-2
CCN(CC)CCN(C)Cc1ccc(Br)cc1	0	9	-55*	-25	4
Cc1cccc(CC2C(=O)Nc3ccccc32)c1 (stereo not drawn)	8	-11	·	0	0
Cc1cc(N2CCCC2)ccc1/C=C1/C(=O)N(C)C(=S)N1C	36*	4	-8	3	-4
O=C(COC(=O)c1ccccc1O)NCCCc1ccccc1	2	-34*	-29	-3	-6
COc1ccc(C2NC(=O)N(C)C3=C2C(=O)N(c2ccc(C)cc2)C3)cc1 (stereo not drawn)	2	12	·	4	-2
O=C(O)[C@@H]1CSCN1	·	·	·	-20	·
C/C=C/C(=O)OCC(=O)Nc1ccc(SC(F)F)cc1	6	-33*	1	4	-7
Cc1ccc(N2CCN(CCCCN3C(=O)C4CCCN4C3=O)CC2)cc1 (stereo not drawn)	3	-16	-78*	-17	-8
O=C(Nc1ccc(-c2nc3ccccc3s2)cc1)c1cc(-n2cnnc2)ccc1Cl	7	-42*	23	16	-13
O=C(CCc1ccccc1)Nc1cc2c(cc1Cl)OCCO2	0	-30*	-1	0	-7
CCCCNC(=O)c1onc(CSc2ccccc2)c1C(=O)NCCCC	6	-1	0	42*	-2
CS(=O)(=O)N(CC(=O)N1CCCC1)c1cc(Cl)c(Cl)cc1Cl	39*	-14	-8	19	-7
Oc1ccccc1-c1nc(/C=C/c2ccccc2Cl)no1	5	0	·	88*	0
CCCN1CCN(CCCNC(=O)c2cc3c(s2)-c2c(C)cccc2OC3)CC1	5	-38*!	?	-10	-10
CCOC(=O)C1CCN(C(=O)CN2c3ccc(C(C)C)cc3-c3ccccc3S2(=O)=O)CC1	4	3	·	8	-2
CN=Cc1sc2ccccc2c1O	0	5	8	0	5
O=C(O)[C@H](O)[C@@H](O)[C@H](O[C@@H]1O[C@H](CO)[C@H](O)[C@H](O)[C@H]1O)[C@H](O)CO	·	·	·	-5	·
O=C(CCCOc1ccccc1)N1CCc2ccccc2C1	0	-5	-1	-8	-2
SMILES	D1 ag	D1 antag	D3 antag	D3 ag	D1 potentiator
O=S(=O)(Cc1ccc(Cl)cc1)N1CCCC1	2	-74*	-10	-14	2
O=C(CSc1ccc(F)cc1)Nc1ccc2c(c1)C(=O)NC2=O	12	-37*	?	-7	-10
COC(=O)c1ccc(CSc2c(C(C)C)cnc3c2c(=O)n(C)c(=O)n3C)cc1	1	-7	·	7	1
Cn1c(C(=O)NCCN2CCc3ccccc3C2)cc2c(=O)n(C)c3ccccc3c21	2	-9	-88*	-12	-6
CCC(CC)C(=O)Nc1ccc(OCc2cc(=O)n3ccc(C)cc3n2)cc1	0	-5	·	-1	-3
CCCCCC1Nc2cc(C(F)(F)F)c(S(N)(=O)=O)cc2S(=O)(=O)N1 (stereo not drawn)	·	·	·	0	·
Cc1cccc(NC(=O)C(=O)c2cc(C)n(-c3ccccc3)c2C)c1C	3	-1	·	-13	-2
NC(=O)c1ccc(NC(=O)COC(=O)CCCc2c[nH]c3ccccc23)cc1	2	-30*	0	-3	-1
Cc1noc(/C=C/c2ccccc2F)c1S(=O)(=O)N1CCC(C(=O)N(C)Cc2ccco2)CC1	6	-11	·	2	-2
CC(C)c1ccc(NC2CCCN(C(=O)CCN3CCCC3=O)C2)cc1 (stereo not drawn)	1	6	0	4	-2
Cc1ccccc1OC(=O)c1cc(-c2ccc3c(c2)OCCO3)on1	8	-46*	·	4	-2
COc1ccccc1-c1nnc2sc(COc3ccc(Cl)cc3)nn12	0	-2	-52*	1	-5
O=[N+]([O-])c1ccc(Cl)cc1N1CCOCC1	1	-3	12	8	0
Cc1ccccc1Nc1nc(N)nc(COC(=O)c2ccccc2)n1	1	5	6	4	-4
CCC(=O)N1CCCC(C(=O)c2ccc(-c3ccccc3)cc2)C1 (stereo not drawn)	5	-30*	12	-3	-6
N#Cc1ccc(S(=O)(=O)N2CCN(S(=O)(=O)c3ccc4c(c3)OCCO4)CC2)cc1	0	-12	·	·	-6
Fc1ccc(N2CCN(C3CCC(c4ccccc4)CC3)CC2)cc1 (stereo not drawn)	1	2	-82*	-13	-4
CC(=O)c1ccc(OC2(C)CCN(Cc3cc4ccccc4[nH]3)C2)cc1 (stereo not drawn)	·	·	-55*	-20	·
CCC(=O)O	·	·	·	-7	·
Cc1c(Cl)cccc1NC(=O)COCc1cc(-c2ccc3c(c2)OCO3)on1	13	-2	·	1	5
O=C(Nc1ccc(OC(F)(F)F)cc1)Nc1cccc([N+](=O)[O-])c1	30*	-47*	16	1	-15
CCCC(C(=O)Nc1ccncc1)c1ccccc1 (stereo not drawn)	9	-40*	24	-16	-6
Cc1cc2c(s1)c1cnn(Cc3ccc(C(C)(C)C)cc3)c(=O)c1n2C	4	7	·	·	-1
CCOc1ccc(/C(O)=C/C(=O)C(=O)Nc2ccc(S(=O)(=O)NC(C)=O)cc2)cc1	-1	12	-60*	-10	-1
